# This is a sample that favours compounds with a hit; in the whole collection about 2.4% have one here.
# Cruzain Triton – inhibitors of Trypanosoma cruzi cruzain with detergent | 0.43% of 200,000 active | Potency, µM, for the others: max response, negative = inhibition, actives largely listed as inhibitors | AID 1478 | P25779 | purified cruzain, Z-FR-AMC fluorescence, 0.01% Triton;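 also: plate controls were neutral wells for no effect and buffer without enzyme for full effect; nearly all actives have a fitted effect of over 40% in size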
# Target sequence (P25779 123-467 limits assumed): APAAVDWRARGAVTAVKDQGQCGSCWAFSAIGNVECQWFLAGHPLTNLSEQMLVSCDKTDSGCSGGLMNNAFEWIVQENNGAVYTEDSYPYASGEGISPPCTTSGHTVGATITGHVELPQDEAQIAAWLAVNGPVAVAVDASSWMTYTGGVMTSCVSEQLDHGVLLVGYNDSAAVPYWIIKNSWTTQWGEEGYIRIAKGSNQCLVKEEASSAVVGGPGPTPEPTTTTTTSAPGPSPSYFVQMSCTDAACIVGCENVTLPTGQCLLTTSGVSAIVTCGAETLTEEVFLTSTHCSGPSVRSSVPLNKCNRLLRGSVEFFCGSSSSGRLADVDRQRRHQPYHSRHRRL
#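 Compounds were screened in titration against cruzain (1.5 nM) with 0.01% Triton X-100 to counter colloidal aggregation. Activity was the AMC fluorescence increase over 60 s after adding 2 uM Z-FR-AMC at pH 5.5.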
# Cruzain inh noDet – inhibitors of Trypanosoma cruzi cruzain without detergent. P25779. purified cruzain, Z-FR-AMC fluorescence, no detergent. Potency, µM, for the others: max response, negative = inhibition, actives largely listed as inhibitors. 2.3% of 200,000 active;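 also: plate controls were enzyme without inhibitor for no effect and buffer without enzyme for full effect; nearly all actives have a fitted effect of over 40% in size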
#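 Purified cruzain at 1.5 nM, pre-incubated 15 min with compound at room temperature in 100 mM sodium acetate pH 5.5, 5 mM DTT, 0.00005% Triton X-100. Reaction started with 2 uM Z-FR-AMC; AMC fluorescence increase over 60 s gives rate.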
# * = called active by the depositor; ? = inconclusive. Calls follow the shape of the dose curve; as a rule, active = well fitted curve in the direction sought with a large enough effect; inconclusive = small, poorly fitted or top-dose-only effect, or another doubt; inactive = no such curve, though single readings can be large; an effect the other way counts as inactive or inconclusive. Potency is read from the fitted curve at half-maximal effect.
SMILES,Cruzain Triton,Cruzain inh noDet
COC(=O)c1cccc(NC(=O)c2cc3sccc3n2C)c1,-17.4%,25.1µM*
O=C(Nc1ncc(Cc2ccc(F)cc2)s1)c1ccc2c(c1)CC(c1ccccc1)OC2=O (configuration not stated),-0.1%,-17.6%
O=S(=O)(c1ccc(Br)cc1)N1CCn2c(nc3ccccc32)C1,-3.1%,5.01µM*
CCCn1cc2c(c1-c1cccc(C)c1)c(=O)n(C)c(=O)n2C,-7.5%,-4.1%
O=C(COc1cccc(Cl)c1)Nc1nc(-c2ccc(S(=O)(=O)N3CCOCC3)cc2)cs1,1.2%,12.6µM*
O=C(CCn1nnc2ccccc21)Nc1nnc(COc2ccc(F)cc2)s1,7.4%,-22.4%
CN(c1ccccc1)S(=O)(=O)c1ccc(NC(=S)NC(=O)C2CC2)cc1,-5.0%,-26.4%
CCCCOc1ccc(NC(=O)C(=O)NCCC2=CCCCC2)cc1,2.9%,10µM*
CCOCCCNC(=O)C1CCN(S(=O)(=O)CC)CC1,6.0%,-3.1%
Cc1ccc(O)c(C2=Nc3ccccc3N=C(c3ccc([N+](=O)[O-])cc3)C2)c1,-7.7%,20µM*
O=C(/C=C/c1ccc(O)cc1)c1ccc(NC2=C(N3CCCCC3)C(=O)c3ccccc3C2=O)cc1,-5.9%,12.6µM*
CCCCC(CC)C(=O)NCCc1ccc(S(N)(=O)=O)cc1 (configuration not stated),-11.7%,-1.4%
COc1ccc(/C=c2/sc3nc(-c4ccccc4)c(-c4ccccc4)n3c2=O)cc1,-5.4%,6.31µM*
O=c1c2ccccc2nc(SCc2ccc([N+](=O)[O-])cc2)n1-c1ccc(Cl)cc1,-1.9%,12.6µM*
CCc1cccc(C)c1NC(=O)CN(C)S(=O)(=O)c1cccc2nsnc12,-2.9%,4.9%
O=C(CNC(=O)c1ccco1)NCC(=O)OC(C(=O)c1ccccc1)c1ccc(Cl)cc1 (configuration not stated),?,-25.9%
COc1ccccc1C(=O)c1c(N)c(-c2nc(-c3ccccc3)cs2)c2ccccn12,-5.0%,10µM*
Cc1ccc(C2c3c(-c4ccccc4O)n[nH]c3C(=O)N2CCc2ccccc2)cc1 (configuration not stated),-11.2%,?
CC1=C(C(=O)Nc2ccc(C)cc2C)C(c2cccs2)n2nc(SCc3ccccc3Cl)nc2N1 (configuration not stated),-2.3%,-6.0%
O=C(COc1ccccc1)Nc1ccc([N+](=O)[O-])cc1,-0.1%,-6.0%
COc1ccc(-c2nc(C(N)=O)c3[nH]c(=O)n(-c4ccccc4OC)c3n2)c(OC)c1,-2.0%,-10.8%
CCN1c2ccccc2-c2nc(SCC(=O)Nc3cc(C)c(Cl)cc3OC)ncc2S1(=O)=O,-3.1%,25.1µM*
CC(C)=CCc1c2c(c3occ(-c4ccc(O)cc4)c(=O)c3c1O)C=CC(C)(C)O2,-8.6%,?
C=CCn1c(=N)c(C(=O)NCCCOC)cc2c(=O)n3cccc(C)c3nc21,31.6µM*,?
c1cncc(CNc2ccc3c(c2)OCO3)c1,-1.8%,-6.1%
SMILES,Cruzain Triton,Cruzain inh noDet
COc1ccc(Oc2c(Cl)cnn(-c3ccc(F)cc3)c2=O)cc1,0.5%,3.9%
CCN(CC)S(=O)(=O)c1ccc(Cl)c(NC(=O)c2cc(Cl)ccc2Cl)c1,-5.2%,-17.8%
Cc1ccc(S(=O)(=O)NC(=O)Nc2ccccc2F)cc1,-2.5%,3.8%
Cn1nc(C(F)(F)F)c(C(=O)Nc2cccc(Cl)c2)c1Cl,3.3%,7.2%
CCOC(=O)C1=C(C)NC(=O)NC1c1cn(-c2ccccc2)nc1-c1ccc(OC(C)C)cc1 (configuration not stated),-16.6%,20.3%
CCOC(=O)Cn1nc(-c2ccccc2)nc1-c1ccccc1,-3.2%,3.8%
CCc1ccc(NC(=O)CO/N=C(\C)c2cc3ccccc3o2)cc1,-9.0%,-8.9%
O=C(COc1cc(=O)n2c(n1)SCCC2)c1ccccc1,4.5%,-1.1%
Cc1oc(-c2ccccc2)nc1C(=O)Nc1nccs1,-1.5%,-9.5%
O=C(CSc1ncc2c(n1)-c1cc(Cl)ccc1N(Cc1ccccc1)S2(=O)=O)NCc1ccccc1,-4.4%,15.8µM*
N#C/C(=C\c1ccc(Br)s1)C(=O)N1CCN(c2ccccc2)CC1,-6.2%,-14.2%
Cc1cc(C)c(S(=O)(=O)Nc2ccc(-c3ccc(N4CCCCC4)nn3)cc2)cc1C,-5.2%,?
CCOc1ccc2c(c1)nc(SCC(=O)c1ccc(Br)s1)n2C,4.0%,25.1µM*
CCNc1ncc2nc(-c3cn(C)c4ccccc34)c(=O)n(-c3ccc(OC)cc3)c2n1,6.5%,-15.5%
O=C(COC(=O)CCc1nc2ccccc2s1)Nc1ncc(Cl)cc1Cl,-5.6%,-7.9%
C[C@]1(OC(=O)/C=C\c2ccccc2)C[C@@H](O)[C@@]2(O)C=CO[C@@H](O[C@H]3O[C@@H](CO)[C@@H](O)[C@@H](O)[C@@H]3O)[C@H]21,0.0%,-10.5%
CCOC(=O)C1CCN(c2ncnc3c2oc2ccccc23)CC1,-20.6%,0.0%
O=S(=O)(c1ccc(F)cc1)N1CCN(c2nc(-c3ccc(F)cc3)cs2)CC1,-0.6%,10µM*
C=CCn1c(SCC(=O)O)nnc1-c1ccccc1,-0.7%,-8.6%
Clc1ccc2[nH]c3c(NCCN4CCOCC4)ncnc3c2c1,14.1µM*,15.8µM*
O=C(Nc1nc2c(s1)CCCC2)c1cccnc1,-5.4%,-11.7%
O=C(NC(=S)Nc1cccc(Cl)c1N1CCCCC1)c1ccc2c(c1)OCCO2,-1.1%,12.6µM*
O=C(O)c1cc2sccc2s1,2.0%,-7.1%
COc1cc(/C=N/Nc2nc3ccccc3s2)ccc1OC(=O)c1ccccc1F,-3.1%,?
COc1cccc(Nc2cc(-c3ccccc3)nc(C)n2)c1,-10.7%,-3.7%
SMILES,Cruzain Triton,Cruzain inh noDet
Cc1ccc(C(=O)Nc2nc(-c3nnn(-c4cccc(Cl)c4C)c3C)ns2)cc1C,-1.5%,?
Cc1ccc(NC(=O)CN2C(=O)NC(Cc3ccccc3)C2=O)cc1 (configuration not stated),2.4%,1.9%
O=C(Nc1ccccc1-c1nc2ccccc2[nH]1)c1ccc(S(=O)(=O)N2CCCCC2)cc1,-3.8%,10µM*
O=C(Cc1ccccc1)c1nc2ccccc2s1,-14.9%,-12.9%
O=[N+]([O-])c1cccc(C2Nc3cccc4cccc(c34)N2)c1,-8.5%,?
O=C(NCc1ccc2c(c1)OCO2)C1CCN(c2ccc(S(=O)(=O)N3CCCC3)cc2)CC1,-1.1%,25.1µM*
CCOc1ccccc1OCC(=O)Nc1ccc(N2CCCCC2)cc1,1.9%,-4.8%
COc1ccc(Cc2nnc(SCC(=O)NCCc3ccccc3)o2)cc1,4.8%,6.3%
CCOc1ccc(-n2c(=O)cc(N3CCN(c4ccccc4)CC3)[nH]c2=O)cc1,1.7%,2µM*
CC(C)(C)c1ccc(-c2cc(C(=O)NNC(=O)Nc3ccccc3)c3ccccc3n2)cc1,-3.1%,?
CCOC(=O)c1c(Nc2cc(C)cc(C)c2)nnc(-c2ccccc2)c1-c1ccccc1,-8.4%,?

# From PubChem BioAssay
